Screening results from PubChem.
Hits are enriched below; roughly 5.9% of the tested compounds scored in any of these assays.
Rtt109 Vps75: C. albicans Rtt109 histone acetyltransferase inhibition. AID 540336. 330,000 compounds, 0.16% hits. purified Rtt109/Vps75, ThioGlo CoA-SH fluorescence, 4 h. inhibition, % at 34.9 µM;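 active = inhibition of at least 50% in every replicate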
PRMT1 FP inh: PRMT1 (human) inhibition, primary screen; inhibition, % at 2.79 µM; 370,000 compounds, 1.3% hits; recombinant PRMT1, activity-based probe fluorescence polarization; AID 652257;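 active = inhibition above about 21% made by adding two undisclosed values, limit read from the data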
ABHD5-PLIN5 inh: inhibitors of human ABHD5-perilipin-5 interaction | Q00G26+Q8WTS1 | Split G. princeps luciferase complementation, luminescence, 4 h | inhibition, % at 4 µM | 360,000 compounds, 0.78% hits;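 active = inhibition above the mean inhibition across every tested compound plus 3 SD, cut at about 22% in these data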
rCAG RNA binder: molecules binding r(CAG) RNA repeats. r(CAG) RNA repeat, TO-PRO-1 dye displacement fluorescence. inhibition, % at 3 µM. 370,000 compounds, 1.3% hits;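 active = inhibition above the plate cutoff, the mean of all test compounds on that plate plus 3 SD, cut at about 35% in these data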;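 also: higher means more dye released from RNA so lower well fluorescence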
LANA-H2B inh: blocks KSHV LANA binding to histone H2A/H2B. Q9QR71. cell-free LANA-H2A/H2B peptide, fluorescence polarization. inhibition, % (concentration not given with the values). 320,000 compounds, 0.6% hits; in the data active = inhibition mostly above about 10%, no sharp cut-off; inactive = mostly below about 6.7%
Target sequence (Q9QR71 whole entry, looked up): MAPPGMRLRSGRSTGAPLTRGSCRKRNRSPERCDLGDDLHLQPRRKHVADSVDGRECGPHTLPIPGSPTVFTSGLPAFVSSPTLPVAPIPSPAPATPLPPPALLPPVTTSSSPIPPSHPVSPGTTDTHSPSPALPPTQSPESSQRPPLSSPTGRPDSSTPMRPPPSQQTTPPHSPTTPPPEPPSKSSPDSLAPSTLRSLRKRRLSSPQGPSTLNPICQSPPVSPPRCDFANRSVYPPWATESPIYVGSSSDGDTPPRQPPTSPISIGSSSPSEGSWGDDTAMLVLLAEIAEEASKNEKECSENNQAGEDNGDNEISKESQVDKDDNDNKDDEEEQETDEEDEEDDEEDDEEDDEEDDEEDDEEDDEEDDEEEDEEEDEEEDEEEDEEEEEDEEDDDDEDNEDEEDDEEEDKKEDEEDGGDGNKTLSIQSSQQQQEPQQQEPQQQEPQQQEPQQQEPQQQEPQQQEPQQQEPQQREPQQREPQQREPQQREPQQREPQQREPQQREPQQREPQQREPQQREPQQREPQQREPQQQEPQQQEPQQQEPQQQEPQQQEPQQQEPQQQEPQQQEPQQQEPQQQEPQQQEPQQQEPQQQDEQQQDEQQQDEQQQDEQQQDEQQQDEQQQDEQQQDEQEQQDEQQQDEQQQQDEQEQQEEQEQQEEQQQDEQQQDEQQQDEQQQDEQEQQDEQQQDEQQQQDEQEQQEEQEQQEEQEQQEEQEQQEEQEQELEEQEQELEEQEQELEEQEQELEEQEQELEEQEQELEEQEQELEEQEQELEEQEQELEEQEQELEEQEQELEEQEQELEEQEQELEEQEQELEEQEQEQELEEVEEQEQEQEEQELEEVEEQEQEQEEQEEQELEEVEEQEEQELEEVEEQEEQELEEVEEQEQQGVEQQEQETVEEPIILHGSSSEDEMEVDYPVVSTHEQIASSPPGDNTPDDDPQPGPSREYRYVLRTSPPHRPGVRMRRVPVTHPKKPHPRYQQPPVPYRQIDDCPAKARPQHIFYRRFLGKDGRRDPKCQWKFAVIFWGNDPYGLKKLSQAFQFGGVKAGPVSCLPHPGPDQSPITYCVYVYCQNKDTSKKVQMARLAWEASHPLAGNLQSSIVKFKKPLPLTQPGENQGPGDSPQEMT
ALR inh: inhibitors of human sulfhydryl oxidase ALR; P55789; purified ALR, DTT oxidation, H2O2 HRP-luminol luminescence; inhibition, % (concentration not given with the values); 290,000 compounds, 3.8% hits; AID 485317;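 active = mean replicate inhibition above about 79%, with every replicate also reaching it, limit read from the data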
Each line names hits and unclear results; the compound was inactive in the other large screens; ! = not confirmed by another sample.

O=C(CSCc1ccccc1)N1CCN(c2ccc(F)cc2)CC1	ALR inh 88
COC(=O)[C@]12C[C@H](CC(=O)NCC34CC5CC(CC(C5)C3)C4)C(=O)N(Cc3ccc(Cl)cc3Cl)C1=C[C@H](C(C)(C)C)O[C@@H]2C	none (no result: Rtt109 Vps75, ABHD5-PLIN5 inh, LANA-H2B inh, ALR inh)
O=S(=O)(Nc1ccc(-c2nnc(SCc3ccc(Cl)cc3)o2)cc1)c1ccccc1	Rtt109 Vps75 57
COC(=O)[C@]12C[C@H](CC(=O)N3CCN(C(=O)c4ccco4)CC3)C(=O)N(CCC3=CCCCC3)C1=C[C@H](C1CCCC1)O[C@@H]2C	none (no result: Rtt109 Vps75, ABHD5-PLIN5 inh, LANA-H2B inh, ALR inh)
CCOC(=O)CCCCC(=O)c1[nH]c(=O)[nH]c1C[n+]1ccccc1	LANA-H2B inh 17 (no result: Rtt109 Vps75, PRMT1 FP inh, ABHD5-PLIN5 inh, rCAG RNA binder)
Cc1cc(C)c(S(=O)(=O)Nc2ccc(O)c(Sc3ncn[nH]3)c2)c(C)c1	ALR inh 99
Cc1ccc(S(=O)(=O)Oc2ccc(/C=C(/NC(=O)c3ccccc3)C(=O)NCC(=O)O)cc2)cc1	none
CCCn1c(SCC(=O)Nc2ccc(Cl)cc2F)nc(O)cc1=O	ALR inh 98.7
CCCC(=O)NC(c1ccc(C(C)C)cc1)c1ccc2cccnc2c1O (stereo not given)	none
CCn1c(CSCc2ccc(F)cc2)nnc1SCC(=O)N1CCN(c2ccccc2)CC1	ALR inh 97
CN(Cc1ccccc1F)C(=O)c1cccc(NC(=O)CC2SC(N3CCCCC3)=NC2=O)c1 (stereo not given)	none (no result: LANA-H2B inh, ALR inh)
CC(C)C[C@H]1CNC(=S)N1C[C@H]1CCCN1C[C@H](Cc1ccccc1)N1C[C@H](Cc2ccc(O)cc2)N(CCc2ccccc2)C1=S	none (no result: Rtt109 Vps75, LANA-H2B inh, ALR inh)
Cc1ncc(C[n+]2csc(CCO)c2C)c(N)n1	none
COc1ccc(/C=N\Nc2ccc([N+](=O)[O-])cc2)c(C(=O)O)c1OC	ALR inh 98
O=S1(=O)c2c(cccc2N2CCSCC2)Oc2ccccc2CN1Cc1cn(Cc2ccc(Cl)cc2)nn1	none (no result: Rtt109 Vps75, ABHD5-PLIN5 inh, LANA-H2B inh, ALR inh)
CC(C)C(C(=O)Nc1ccccc1F)N1C(=O)c2ccccc2C1=O (stereo not given)	none
O=C(CN1CCN(c2cccc(Cl)c2)CC1)NC1CCCc2ccccc21 (stereo not given)	LANA-H2B inh 20 (no result: ALR inh)
CCSC1=N/C(=C\c2ccc(-c3ccccc3[N+](=O)[O-])o2)C(=O)S1	none
Cc1cnc(=O)[nH]c1SCc1ccc([N+](=O)[O-])cc1	ALR inh 99
COCCn1c(/C=C/c2ccccc2)nc2ccccc21	LANA-H2B inh -127.1
CCOc1cc(C(=O)N2CCN=C2SC)cc(OCC)c1OCC	PRMT1 FP inh 24.3
COc1c(OC)c2[nH]c(=O)cc3c4ccccc4n(c1=O)c23	none
Nc1ccn([C@@H]2O[C@H](C(=O)N3CCSC3)[C@@H](O)[C@H]2O)c(=O)n1	none (no result: Rtt109 Vps75, LANA-H2B inh, ALR inh)
Cc1cc(C)nc(NN2C(=O)/C(=C/c3ccc(O)cc3)SC2=S)n1	ALR inh 99 (no result: PRMT1 FP inh, rCAG RNA binder)
O=C(Nc1cccc(Cl)c1N1CCOCC1)c1cccs1	ALR inh 91
O=C(CSc1nnc(-c2ccncc2)o1)Nc1ccccc1Cl	none
COc1ccc(NC(=O)CSc2nccn2-c2cccc(OC)c2)cc1	ALR inh 97.7
O=C(CCc1ccc(S(=O)(=O)N2CCOCC2)cc1)N/N=C/c1ccc(F)cc1F	none
COc1c(O)ccc(/C=C(\C#N)c2nc3ccccc3[nH]2)c1[N+](=O)[O-]	ALR inh 87.2
CCCCCCCCN1C(=O)[C@@H](CC(=O)N2CCSCC2)C[C@@]2(C(=O)OC)C1=C[C@H](C1CCCC1)O[C@@H]2C	none (no result: Rtt109 Vps75, ABHD5-PLIN5 inh, LANA-H2B inh, ALR inh)
Cc1cc(C)n2nc(SCC(=O)Nc3ccc(O)cc3)nc2n1	ALR inh 99
O=C(O)c1ccc(O)cc1O	LANA-H2B inh 28
COc1ncnc2c1NC1=C(S2)C(=NCCC(=O)O)CC(C)(C)C1	PRMT1 FP inh 28
COc1ccc(-n2nnc3c(SCC(=O)Nc4ccc5c(c4)OCCO5)ncnc32)cc1	ALR inh 99 (no result: Rtt109 Vps75, PRMT1 FP inh, ABHD5-PLIN5 inh, rCAG RNA binder)
O=C(NCCN1CCC(n2c(=O)[nH]c3ccccc32)CC1)c1cccs1	none (no result: Rtt109 Vps75, LANA-H2B inh, ALR inh)
CSCCC(NS(=O)(=O)c1ccc(C)cc1)C(=O)N1CCN(S(=O)(=O)c2ccc(F)cc2)CC1 (stereo not given)	none (no result: ALR inh)
COc1cccc(N2C(=O)C3CCCN3C2c2ccc(N(C)C)cc2)c1 (stereo not given)	ALR inh 95
CN1C(=O)C(O)(CC(=O)c2ccccc2O)c2cc(Br)ccc21 (stereo not given)	LANA-H2B inh 47
CCOC(=O)N1CCN(c2cc3[nH]c(=S)[nH]c3cc2F)CC1	ALR inh 90
Cc1cnc(=O)[nH]c1SCc1ccc(C(F)(F)F)cc1	none (no result: ALR inh)
CN(Cc1ccccc1)C(=O)C(=O)c1ccccc1	none (no result: Rtt109 Vps75, LANA-H2B inh, ALR inh)
CC(C)n1c(SCCCc2ccccc2)nc2c1c(=O)[nH]c(=O)n2C	PRMT1 FP inh 22.2 (no result: LANA-H2B inh, ALR inh)
O=C(CN1CCN(c2ccccc2)CC1)N1CCN(c2ccccc2)CC1	ALR inh 99
COc1cc(/C=N/Nc2ccc([N+](=O)[O-])cn2)cc(OC)c1O	ALR inh 100
Cc1cccc(-n2c(C)cc(/C=N/NC(=O)c3ccc(CN4CCOCC4)cc3)c2C)c1	ALR inh 99 (no result: PRMT1 FP inh, rCAG RNA binder)
O=S(=O)(Nc1ccc(O)c2ccccc12)c1cccs1	ALR inh 99
C[C@@H]1CCCCO[C@@H](CN(C)CC2CC2)[C@@H](C)CN([C@H](C)CO)C(=O)c2cc(N(C)C)ccc2O1	none (no result: Rtt109 Vps75, PRMT1 FP inh, rCAG RNA binder, LANA-H2B inh, ALR inh)
O=C(CCc1c[nH]c2ccccc12)Nc1ccc(Nc2ccccc2)cc1	none (no result: Rtt109 Vps75, ABHD5-PLIN5 inh, LANA-H2B inh, ALR inh)
O=C(C(=O)N1CCC(CNC(=O)c2ccccc2F)CC1)c1cc2ccccc2o1	none (no result: Rtt109 Vps75, ABHD5-PLIN5 inh, LANA-H2B inh, ALR inh)
CC(C)c1nc(C(=O)N2CCc3c([nH]c4ccccc34)C2c2ccccn2)cs1 (stereo not given)	LANA-H2B inh 14
CC(Cc1ccccc1)NC(=O)CC(c1ccccc1)c1ccccc1O (stereo not given)	none
CCN(CCCNC(=O)c1ccc(N2CCCC2=O)cc1)c1cccc(C)c1	ALR inh 90
CCCc1nc2ccc(C)cn2c1Cc1cccc(Cl)c1	none (no result: Rtt109 Vps75, LANA-H2B inh, ALR inh)
O=C1/C(=C\c2ccco2)SC(=S)N1c1ccc(O)cc1	ALR inh inconclusive
CN(C(=O)COC(=O)c1ccc(Cl)s1)C1(C#N)CCCCC1	none (no result: LANA-H2B inh, ALR inh)
O=C(CC12CC3CC(CC(Br)(C3)C1)C2)NC1CCCC1	LANA-H2B inh 12 (no result: ALR inh)
C[C@H](NC(=O)c1[nH]cnc1C(=O)N[C@@H](C)CO)c1ccccc1	none (no result: Rtt109 Vps75, LANA-H2B inh, ALR inh)
COC(=O)C1=C(C)N(C)C(=NCc2ccc(OC)cc2)NC1c1ccc(Cl)cc1 (stereo not given)	none (no result: Rtt109 Vps75, ABHD5-PLIN5 inh, LANA-H2B inh, ALR inh)
CC(=O)Nc1ccc(S(=O)(=O)Nc2ccc(N3CCOCC3)cc2)cc1	ALR inh 82
